Source: PubChem (several laboratories)
BoNT F protease = inhibitors of Botulinum neurotoxin F light chain protease | Multiplex microsphere protease cleavage assay, flow cytometry | inhibition, % at 10 µM | 360,000 compounds, 0.22% hits; in the data active = inhibition above about 35%, passing the limit was not always enough; inconclusive = no clear call, values can overlap the other calls; also: plate controls were buffer without enzyme for full effect and enzyme alone for no effect
Anthrax LF prot = anthrax lethal factor protease inhibition; P15917; multiplex microsphere protease cleavage assay, LF; 360,000 compounds, 0.12% hits; AID 588501; inhibition, % at 10 µM; also: plate controls were buffer without enzyme for full effect and enzyme alone for no effect
Autofluor counter = compound fluorescence in toxin protease inhibitor counterscreen. compound autofluorescence counterscreen, microsphere flow cytometry; hits give high values. fluorescence intensity (no concentration beside the values). 360,000 compounds, 3.1% hits; in the data active = fluorescence intensity above about 16000; inconclusive = no clear call, values can overlap the other calls
BoNT A protease = blocks Botulinum neurotoxin A light chain protease. multiplex microsphere protease substrate cleavage, flow cytometry. inhibition, % at 10 µM. 360,000 compounds, 0.17% hits. AID 588499; also: plate controls were buffer without enzyme for full effect and enzyme alone for no effect
PriA SSB inh = blocks PriA binding to SSB C-terminal tail; inhibition, % at 33 µM; AlphaScreen SSBct-PriA binding, biotinylated peptide; AID 1272365; 430,000 compounds, 0.6% hits; in the data active = inhibition mostly above about 37%, no sharp cut-off; inactive = mostly below about 20%;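 also: plate controls were negative control peptide for no effect and reference peptide for full effect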
* marks the source's active call; other numbers are inactive results; ? = inconclusive; . = not tested or not shown; ! = not active in a repeat. Compounds with a hit are over-represented: about 3.1% of the library has one in this group of screens. Rule as the data show it, unless noted: active = inhibition above about 30%; inconclusive = no clear call, values can overlap the other calls; inactive = below that.

SMILES	BoNT F protease	Anthrax LF prot	Autofluor counter	BoNT A protease	PriA SSB inh
Cc1ccc(-c2cc(C(=O)NCc3cccnc3)no2)cc1	10	-11	17516*	9	-7
CCOC(=O)c1cc(-c2ccc(OC)cc2)nc2c1c(C)nn2CCC#N	-5	-5	20850*	?	-54
O=[N+]([O-])c1nn(-c2ccc3c(c2)OCCO3)n(O)c1=NC1CCCCCC1	-40	-9	9502	-4	55*
COCCn1c(COc2ccccc2)nnc1SCC(N)=O	-3	-5	21005*	?	-12
O=C(Nc1ccc(F)cc1)Nc1cccc(-c2cn3ccccc3n2)c1	.	.	.	.	2
COc1cc(/C=N/N2CCN(c3ccccc3OC)CC2)ccc1O	0	-5	16130*	?	.
O=C(NC(Nc1ccc(Br)cc1)C(Cl)(Cl)Cl)C(c1ccccc1)c1ccccc1 (stereo unspecified)	.	.	.	.	-3
O=C(CCCCCn1c(=S)[nH]c2ccccc2c1=O)N1CCC2(CC1)OCCO2	8	1	21724*	3	-11
Cc1ccc(NC(=O)CSc2nc3ccccc3c(=O)n2CCCC(=O)N2CCCC2)cc1	-3	-3	22956*	-1	-10
O=P(Cc1ccccn1)(c1ccccc1)c1ccccc1	-3	-3	24061*	-2	9
CCOC(=O)C1=C(c2ccccc2)N=c2s/c(=C\c3cc(OC)c(OC)c(OC)c3)c(=O)n2C1c1cccs1 (stereo unspecified)	19	34*	3932	41*	.
COc1ccc(S(=O)(=O)Nc2ccc(Cc3ccncc3)cc2)cc1OC	6	4	4317	2	5
CC1CN(CCOc2ccc(F)cc2)CC(C)O1 (stereo unspecified)	36*	2	3427	0	-11
Cc1cc([C@@H](O)CCNC(=O)C(=O)Nc2ccc(OC(F)(F)F)cc2)c(C)o1	.	.	.	.	9
Cn1ccnc1Sc1nc(Nc2cccc(Cl)c2)nc(N2CCOCC2)n1	-2	-4	22665*	0	14
CC1(C)Cc2ccccc2C(/C(=N\Nc2cccc(Cl)c2)C(N)=O)=N1	-4	-1	2120	-1	.
CC(OC(=O)CCC1CCCC1)C(=O)Nc1ccccc1[N+](=O)[O-] (stereo unspecified)	-4	1	4992	3	43*
COc1ccccc1NC(=O)CSc1ccc(-c2ccccn2)nn1	-11	-1	4496	0	89*!
COc1ccc(CNC(=O)C2CC(c3ccc(F)cc3)=NO2)cc1 (stereo unspecified)	2	-1	22739*	1	-2
CCOc1ccc(-n2c(=O)cc(N3CCN(c4ccccc4)CC3)[nH]c2=O)cc1	1	-4	21972*	1	3
COc1ccccc1OCC(=O)NCC(c1ccc(C)cc1)N1CCOCC1 (stereo unspecified)	.	.	.	.	7
CN(CC(=O)NCc1ccccc1Cl)S(=O)(=O)c1ccc2c(c1)n(C)c(=O)c(=O)n2C	-17	2	8388	-7	-13
CC(C)NC(=S)NNC(=O)C12CC3CC(CC(C3)C1)C2	-2	-3	24739*	?	-5
CCN(CC)C(=O)Oc1ccc2c(=O)c(-c3ccccc3)coc2c1	4	0	21592*	2	-14
Cc1ccc(C)c(NC(=O)CCC(=O)NNC(=O)c2cccc([N+](=O)[O-])c2)c1	-4	1	24147*	?	-13
SMILES	BoNT F protease	Anthrax LF prot	Autofluor counter	BoNT A protease	PriA SSB inh
COc1ccc(S(=O)(=O)NCC2(c3ccccc3OC)CCOCC2)cc1F	.	.	.	.	1
Nc1nnnn1N=Cc1ccccc1O	.	.	.	.	-6
COc1cccc(C2Nc3ccccc3NC3=C2C(=O)CC(C)(C)C3)c1OC (stereo unspecified)	?	-8	3940	-4	5
COC(=O)c1ccccc1OCC(=O)NC1CCCCC1	-2	-1	21631*	2	-11
O=C(CCS(=O)(=O)c1cccs1)Nc1ccc(C(=O)NCc2ccc(F)cc2)cc1	-3	-5	3376	0	-9
O=C(c1nc2ccccc2s1)N(CC1CCCO1)c1nc2c(C(F)(F)F)cccc2s1 (stereo unspecified)	.	.	.	.	-11
COc1ccccc1NC(=O)C(C)Sc1nccn1C (stereo unspecified)	8	1	3002	1	-1
Cc1cc(=O)[nH]c(-c2cccnc2)n1	2	-7	3595	-1	-11
CC(C)(C)NC(=O)C1CCN(C(=O)c2ccc(Br)cc2)CC1	7	3	19805*	?	0
CCOc1cccc2sc(NCCCn3ccnc3)nc12	.	.	.	.	1
O=[N+]([O-])c1ccccc1C=Nn1c(-c2cccnc2)n[nH]c1=S	.	.	.	.	2
O=C1/C(=C\c2ccccc2)CCc2c1[nH]c1ccccc21	-3	-1	23509*	-1	-9
O=C(c1ccc(-c2cc(O)c3ncccc3c2)cc1)N1CCNCC1	-68	-21	2332	1	74*
COC(=O)c1cc(C(=O)c2cc(Cl)ccc2O)coc1=N	2	-6	4569	1	-6
Cc1cc(=O)[nH]c(NCc2ccc(F)cc2)n1	.	.	.	.	-13
CCNC(=S)NNC(=O)c1cc(-c2cccc(OC)c2)nc2ccccc12	0	-1	2082	0	-5
COc1ccc(-c2cc3nc(C4CCN(C(=O)OC(C)(C)C)CC4)c(C(=O)O)cn3n2)cc1	4	0	22638*	1	-9
COc1ccc(N/C(C)=C/C(=S)Nc2ccccc2)cc1	-5	0	2100	5	43*
CCS(=O)(=O)c1ccc(C(=O)Nc2cc(C)on2)cc1	.	.	.	.	0
C/C(=N\NC(=O)Cc1csc(N2CCOCC2)n1)c1ccccc1	-10	-4	21300*	?	.
Cc1csc(CN2CCN(C(=O)c3ccc([N+](=O)[O-])o3)CC2)n1	.	.	.	.	-14
COc1ccc(Nc2nc(NC[C@H]3CCCO3)nc3[nH]ncc23)cc1	.	.	.	.	-4
COc1ccc(C2C(=O)N(C3CCCCC3)CC(=O)N2C2CCCCC2)cc1 (stereo unspecified)	-4	-4	9530	0	-11
NNC(=O)C=C1CCN(c2ncc(C(F)(F)F)cc2Cl)CC1	2	-8	20786*	2	-16
COC(=O)NC1CCS(=O)(=O)C1 (stereo unspecified)	-7	-4	17672*	?	-1
SMILES	BoNT F protease	Anthrax LF prot	Autofluor counter	BoNT A protease	PriA SSB inh
Cc1ccc(C(C#N)c2ccc3c(C(F)(F)F)cc(C(F)(F)F)nc3n2)cc1 (stereo unspecified)	-14	-5	2616	-1	30
CCc1ccc2nc(N(CCCN(C)C)C(=O)c3ccc([N+](=O)[O-])cc3)sc2c1	.	.	.	.	6
O=C(COC(=O)c1ccc2ccccc2n1)Nc1ncc(C(F)(F)F)cc1Cl	2	3	22793*	-1	-6
COc1ccc(CCNC(=O)NCC[C@H](O)c2cccn2C)cc1	.	.	.	.	4
COc1ccccc1NC(=O)c1cccnc1	-14	-5	3025	0	-6
O=C(c1ccccc1)c1c2c(cc3sc4ccccc4[n+]13)-c1cccc3cccc-2c13	-16	2	6966	73*	28
CC(=O)Nc1ccc(S(=O)(=O)N(CC(=O)O)Cc2ccccc2)cc1	-6	3	3178	1	-3
Cc1cc(C)n(C(=O)CSc2nc3ccccc3o2)n1	-5	2	20678*	-3	-3
